Reference: PubChem BioAssay (Tox21)
Unmarked numbers belong to inactive results. Results filed as inconclusive are left out. Where a call stands in place of a potency, no number is given. Calls of active or inactive are those of the source. Unless noted, calls follow the shape of the dose curve; as a rule, active = well fitted curve in the direction sought with a large enough effect in the repeat runs; inconclusive = weak or mixed curves; inactive = no such curve, though single readings can be large; an effect the other way counts as inactive or inconclusive.

Experiments:
[1] = qHTS assay to test for compound auto fluorescence at 535 nm (green) in HEK293 cells (AID 720680)
[2] = qHTS assay to test for compound auto fluorescence at 460 nm (blue) in HEK293 cell free culture (AID 720681)
In short: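 Test compounds were pinned into cell-free culture medium (DMEM with 10% FBS) and fluorescence was read directly at Ex/Em 405/460 nm. Signals were expressed as fluorescence equivalents of triamterene, with DMSO vehicle as control.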

[3] = qHTS assay to test for compound auto fluorescence at 535 nm (green) in HEK293 cell free culture (AID 720682)
In short: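 Using fluorescein as calibrant, autofluorescence was quantified at 485/535 nm in cell-free DMEM containing 10% FBS after pintool addition of compound or vehicle.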

[4] = qHTS assay to test for compound auto fluorescence at 590 nm (red) in HEK293 cell free culture (AID 720683)
In short: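 Tox21 10K library compounds were pinned into cell-free DMEM with 10% FBS and fluorescence was read at excitation 540 nm. Activity is expressed as Rose Bengal sodium equivalency.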

[5] = qHTS assay to test for compound auto fluorescence at 460 nm (blue) in HepG2 cell free culture (AID 720685)
In short: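 Cell-free plates of MEM plus 10% FBS received 23 nL compound or DMSO vehicle; blue-channel (405/460 nm) intensity scored against triamterene as reference fluorophore.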

[6] = qHTS assay to test for compound auto fluorescence at 460 nm (blue) in HepG2 cells (AID 720687)
In short: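 Cells (2,000/well in MEM with 10% FBS) attached overnight at 37 C, then were exposed to compound or DMSO for 1 hr at 37 C, 5% CO2. Fluorescence read at Ex/Em 405/460 nm, expressed as triamterene-equivalent signal.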

[7] = target: Glucocorticoid receptor (Homo sapiens) (UniProt P04150); assay: qHTS assay to identify small molecule agonists of the glucocorticoid receptor (GR) signaling pathway (AID 720691; active = well fitted activation curve with a large enough effect in the signal ratio in the repeat runs, not every such curve was filed as active; the % refers to the signal ratio)
In short: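 Cells: GR-bla HeLa, endogenous GR with stably integrated GRE-beta-lactamase reporter. Treatment 18 h, 37 C, compounds delivered in DMSO. Detection via LiveBLAzer B/G FRET substrate, 2 h RT, fluorescence intensity.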

[8] = qHTS assay to identify small molecule antagonists of the glucocorticoid receptor (GR) signaling pathway - cell viability counter screen (AID 720693); also: nearly all actives have a fitted effect of over 55% in size
[9] = qHTS assay for identifying genotoxic compounds that show differential cytotoxicity against isogenic chicken DT40 cell lines with known DNA damage response pathways - wild type cell line (AID 743012); also: nearly all actives have a fitted effect of over 60% in size; also: potency is read from the fitted curve at half-maximal effect
In short: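 Luminescent ATP viability signal (CellTiter-Glo, 30 min RT) recorded after wild type DT40 cells were incubated with compounds for 40 h at 37 C/5% CO2.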

[10] = qHTS assay for identifying genotoxic compounds that show differential cytotoxicity against isogenic chicken DT40 cell lines with known DNA damage response pathways - Rad54/Ku70 mutant cell line (AID 743015); also: nearly all actives have a fitted effect of over 60% in size; also: potency is read from the fitted curve at half-maximal effect
[11] = qHTS assay to identify small molecule antagonists of the androgen receptor (AR) signaling pathway - cell viability counter screen (AID 743033; also: nearly all actives have a fitted effect of over 45% in size)
[12] = qHTS assay to identify small molecule antagonists of the androgen receptor (AR) signaling pathway using the MDA cell line - cell viability counter screen (AID 743041; also: nearly all actives have a fitted effect of over 45% in size)
In short: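 qHTS viability read-out; MDA-kb2 AR-luc; R1881-stimulated; 16 h exposure at 37C, 0% CO2; CellTiter-Fluor, 30 min; fluorescence intensity.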

[13] = qHTS assay to identify small molecule antagonists of the thyroid receptor (TR) signaling pathway - cell viability counter screen (AID 743064); also: nearly all actives have a fitted effect of over 50% in size; also: potency is read from the fitted curve at half-maximal effect
In short: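 Counter screen for cytotoxicity: compound plus T3 (1 nM final) on GH3.TRE-Luc cells, 23.5 h at 37 °C, then fluorescence viability readout with CellTiter-Fluor.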

[14] = qHTS assay to identify small molecule antagonists of the thyroid receptor (TR) signaling pathway (AID 743065); also: nearly all actives have a fitted effect of over 55% in size; also: potency is read from the fitted curve at half-maximal effect
In short: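 GH3.TRE-Luc rat pituitary cells carrying two TR response elements driving luciferase were plated for 4 h, given compound plus 1 nM T3 (final), and incubated 23.5 h at 37 C. ONE-Glo luminescence measured reporter inhibition; CellTiter-Fluor fluorescence tracked cytotoxicity.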

[15] = qHTS assay to test for compound auto fluorescence at 535 nm (green) in HepG2 cell free culture (AID 720686)
[16] = target: Glucocorticoid receptor (Homo sapiens) (UniProt P04150); assay: qHTS assay to identify small molecule antagonists of the glucocorticoid receptor (GR) signaling pathway (AID 720692; active = well fitted inhibition curve with a large enough effect in the signal ratio in the repeat runs, not every such curve was filed as active; the % refers to the signal ratio)
In short: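 Quantitative HTS in antagonist format: HeLa cells expressing endogenous GR and a stably integrated GRE-bla reporter, stimulated with 5 nM dexamethasone (final) alongside test compounds for 18 h.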

[17] = qHTS assay for identifying genotoxic compounds that show differential cytotoxicity against isogenic chicken DT40 cell lines with known DNA damage response pathways - Rev3 mutant cell line (AID 743014); also: nearly all actives have a fitted effect of over 55% in size; also: potency is read from the fitted curve at half-maximal effect
[18] = qHTS assay to test for compound auto fluorescence at 590 nm (red) in HepG2 cell free culture (AID 720684)
In short: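 Readout: intrinsic compound fluorescence at 590 nm emission after 540 nm excitation, scaled to Rose Bengal sodium. Matrix was cell-free MEM with 10% FBS; DMSO vehicle wells served as control.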

Chain of Glucocorticoid receptor (Homo sapiens) (P04150 whole entry, looked up): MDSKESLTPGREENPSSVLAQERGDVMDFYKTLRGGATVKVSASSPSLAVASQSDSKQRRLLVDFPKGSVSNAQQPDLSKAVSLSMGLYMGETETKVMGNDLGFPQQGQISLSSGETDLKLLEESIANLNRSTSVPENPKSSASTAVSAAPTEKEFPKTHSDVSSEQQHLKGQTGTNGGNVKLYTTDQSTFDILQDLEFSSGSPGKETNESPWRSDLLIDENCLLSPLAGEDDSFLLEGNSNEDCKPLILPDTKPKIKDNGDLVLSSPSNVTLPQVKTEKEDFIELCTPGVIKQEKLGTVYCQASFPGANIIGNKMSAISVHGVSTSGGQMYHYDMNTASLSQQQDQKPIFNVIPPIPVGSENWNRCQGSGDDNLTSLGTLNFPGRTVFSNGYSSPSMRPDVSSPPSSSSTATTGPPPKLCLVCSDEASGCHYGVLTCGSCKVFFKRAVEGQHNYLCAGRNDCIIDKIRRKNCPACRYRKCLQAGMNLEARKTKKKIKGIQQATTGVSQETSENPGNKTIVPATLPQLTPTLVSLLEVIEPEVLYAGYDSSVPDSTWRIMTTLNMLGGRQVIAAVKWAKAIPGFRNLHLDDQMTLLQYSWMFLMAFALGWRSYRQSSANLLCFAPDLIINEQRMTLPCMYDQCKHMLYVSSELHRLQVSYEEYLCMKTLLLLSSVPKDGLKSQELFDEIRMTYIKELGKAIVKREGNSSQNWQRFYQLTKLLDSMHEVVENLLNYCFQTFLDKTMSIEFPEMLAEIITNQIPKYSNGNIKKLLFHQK

SMILES | outcome [1] | Potency [2] | outcome [3] | outcome [4] | Potency [5] | Potency [6] | Potency [7] | Potency [8] | Potency [9] | Potency [10] | Potency [11] | Potency [12] | Potency [13] | Potency [14] | outcome [15] | Potency [16] | Potency [17] | outcome [18]
O=C1c2cccc(O)c2C(=O)c2c(O)cc(CO)cc21 | inactive | inactive | inactive | inactive | inactive | inactive | inactive | inactive | inactive | 24.3 µM (active) | inactive | inactive | inactive | inactive | – | – | – | –
CC/C(=C\C(=N/O)C(N)=O)C(C)[N+](=O)[O-] (stereo not given) | inactive | inactive | inactive | inactive | inactive | inactive | inactive | inactive | 30.6 µM (active) | 30.6 µM (active) | inactive | inactive | inactive | inactive | inactive | inactive | 24.3 µM (active) | –
CC(C)CCCCCCOC(=O)c1ccc(C(=O)OCCCCCCC(C)C)c(C(=O)OCCCCCCC(C)C)c1 | inactive | inactive | inactive | inactive | inactive | inactive | – | inactive | inactive | inactive | inactive | inactive | inactive | inactive | – | – | inactive | –
CN1CCC(=C2c3ccccc3C=Cc3ccccc32)CC1 | inactive | inactive | inactive | inactive | inactive | inactive | inactive | – | 7.5 µM (active) | 13.3 µM (active) | inactive | – | 15 µM (active) | 16.8 µM (active) | – | – | 10.6 µM (active) | –
CC(C)c1ccccc1C(C)C | inactive | inactive | inactive | inactive | inactive | inactive | inactive | inactive | inactive | – | inactive | inactive | 54.5 µM (active) | 61.2 µM (active) | inactive | – | inactive | –
CCCc1ccccc1 | inactive | inactive | inactive | inactive | inactive | inactive | inactive | inactive | – | inactive | inactive | inactive | inactive | inactive | inactive | inactive | inactive | –
Nc1nc(N)c(-c2ccccc2)s1 | inactive | inactive | inactive | inactive | inactive | inactive | inactive | inactive | inactive | inactive | inactive | inactive | inactive | inactive | – | inactive | inactive | –
CC1CCc2cc(F)cc3c(=O)c(C(=O)O)cn1c23 (stereo not given) | inactive | inactive | – | inactive | inactive | inactive | inactive | inactive | inactive | inactive | inactive | inactive | – | inactive | – | – | inactive | inactive
CCCCCC/C=C/C=O | inactive | inactive | – | inactive | inactive | inactive | inactive | inactive | inactive | inactive | inactive | – | inactive | inactive | inactive | – | inactive | inactive
Cc1ccc(C(N)=O)cc1N | inactive | inactive | – | inactive | inactive | inactive | inactive | inactive | inactive | – | inactive | inactive | inactive | inactive | inactive | inactive | inactive | inactive
CCCCCCCCCCCCCCC1CO1 (stereo not given) | inactive | inactive | – | inactive | inactive | inactive | inactive | inactive | inactive | inactive | inactive | inactive | inactive | – | inactive | inactive | inactive | –
